# Laboratory results: the supplement of paper PMC4466140
# What was measured:
# Assay in all cases: SPOT peptide array binding signal intensity (averaged, normalized) (arbitrary units (background-subtracted, floor 0; scale differs between SH3 domains)); higher = stronger binding of the SH3 domain to the peptide
# [1] = molecular target: CaNbp2
# Summary of the method: (§1)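 Detection of bound protein relied on anti-GST antibody, an HRP anti-mouse secondary and luminol, with imaging and quantification in Genespotter. The bound protein was GST-fused SH3 domains from four yeast species, incubated at 10 μg/ml overnight at 4°C in TBS-based blocking buffer on cellulose membranes carrying synthetic 15-mer peptides with cysteines replaced by serines. Binding signal is normalized, background-subtracted spot intensity averaged over replicates, in arbitrary units that differ between domains.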
# [2] = molecular target: CaRvs167
# Summary of the method: as §1
# [3] = molecular target: CaRvs167-3
# Summary of the method: as §1
# [4] = molecular target: CaSho1
# Summary of the method: as §1
# [5] = molecular target: CaSla1-D1-D2
# Summary of the method: as §1
# [6] = molecular target: CaSla1-D3
# Summary of the method: as §1
# [7] = molecular target: ScAbp1
# Summary of the method: as §1
# [8] = molecular target: ScBbc1
# Summary of the method: as §1
# [9] = molecular target: ScBem1-D1
# Summary of the method: as §1
# [10] = molecular target: ScBzz1-D1
# Summary of the method: as §1
# [11] = molecular target: ScBzz1-D2
# Summary of the method: as §1
# [12] = molecular target: ScCyk3
# Summary of the method: as §1
# [13] = molecular target: ScFus1
# Summary of the method: as §1
# [14] = molecular target: ScHof1
# Summary of the method: as §1
# [15] = molecular target: ScHse1
# Summary of the method: as §1
# [16] = molecular target: ScLsb1
# Summary of the method: as §1
# [17] = molecular target: ScLsb2
# Summary of the method: as §1
# [18] = molecular target: ScLsb3
# Summary of the method: as §1
# [19] = molecular target: ScLsb4
# Summary of the method: as §1
# [20] = molecular target: ScMyo3
# Summary of the method: as §1
# [21] = molecular target: ScMyo5
# Summary of the method: as §1
# [22] = molecular target: ScNbp2
# Summary of the method: as §1
# [23] = molecular target: ScPex13
# Summary of the method: as §1
# [24] = molecular target: ScRvs167
# Summary of the method: as §1
# [25] = molecular target: ScSho1
# Summary of the method: as §1
# [26] = molecular target: ScSla1-D1-D2
# Summary of the method: as §1
# [27] = molecular target: ScSla1-D3
# Summary of the method: as §1
# [28] = molecular target: SpAbp1-D1
# Summary of the method: as §1
# [29] = molecular target: SpBbc1
# Summary of the method: as §1
# [30] = molecular target: SpBzz1-D1
# Summary of the method: as §1
# [31] = molecular target: SpBzz1-D2
# Summary of the method: as §1
# [32] = molecular target: SpCyk3
# Summary of the method: as §1
# [33] = molecular target: SpHof1
# Summary of the method: as §1
# [34] = molecular target: SpHof1-2
# Summary of the method: as §1
# [35] = molecular target: SpHof1-3
# Summary of the method: as §1
# [36] = molecular target: SpHse1
# Summary of the method: as §1
# [37] = molecular target: SpLsb1
# Summary of the method: as §1
# [38] = molecular target: SpLsb4
# Summary of the method: as §1
# [39] = molecular target: SpMyo1
# Summary of the method: as §1
# [40] = molecular target: SpNbp2
# Summary of the method: as §1
# [41] = molecular target: SpPex13
# Summary of the method: as §1
# [42] = molecular target: SpRvs167
# Summary of the method: as §1
# [43] = molecular target: SpSla1-D1-D2
# Summary of the method: as §1
# [44] = molecular target: SpSla1-D3
# Summary of the method: as §1
# [45] = molecular target: AgAbp1
# Summary of the method: as §1
# [46] = molecular target: AgBbc1
# Summary of the method: as §1
# [47] = molecular target: AgBem1-D1
# Summary of the method: as §1
# [48] = molecular target: AgBzz1-D1
# Summary of the method: as §1
# [49] = molecular target: AgBzz1-D2
# Summary of the method: as §1
# [50] = molecular target: AgCyk3
# Summary of the method: as §1
# [51] = molecular target: AgFus1
# Summary of the method: as §1
# [52] = molecular target: AgHof1
# Summary of the method: as §1
# [53] = molecular target: AgHse1
# Summary of the method: as §1
# [54] = molecular target: AgLsb1
# Summary of the method: as §1
# [55] = molecular target: AgLsb4
# Summary of the method: as §1
# [56] = molecular target: AgMyo5
# Summary of the method: as §1
# [57] = molecular target: AgNbp2
# Summary of the method: as §1
# [58] = molecular target: AgRvs167
# Summary of the method: as §1
# [59] = molecular target: AgSho1
# Summary of the method: as §1
# [60] = molecular target: AgSla1-D1-D2
# Summary of the method: as §1
# [61] = molecular target: AgSla1-D3
# Summary of the method: as §1
# [62] = molecular target: CaAbp1-D1
# Summary of the method: as §1
# [63] = molecular target: CaAbp1-D2
# Summary of the method: as §1
# [64] = molecular target: CaBbc1
# Summary of the method: as §1
# [65] = molecular target: CaBem1-D1
# Summary of the method: as §1
# [66] = molecular target: CaBzz1-D1
# Summary of the method: as §1
# [67] = molecular target: CaBzz1-D2
# Summary of the method: as §1
# [68] = molecular target: CaCyk3
# Summary of the method: as §1
# [69] = molecular target: CaFus1
# Summary of the method: as §1
# [70] = molecular target: CaHof1
# Summary of the method: as §1
# [71] = molecular target: CaHse1
# Summary of the method: as §1
# [72] = molecular target: CaLsb1
# Summary of the method: as §1
# [73] = molecular target: CaLsb4
# Summary of the method: as §1
# [74] = molecular target: CaMyo5
# Summary of the method: as §1
binder,measurement,setting,value
HRRRRVFSIPSLKSI,SPOT peptide array binding signal intensity,[1],887
same,SPOT peptide array binding signal intensity,[2],103
same,SPOT peptide array binding signal intensity,[3],319
same,SPOT peptide array binding signal intensity,[4],1550
same,SPOT peptide array binding signal intensity,[5],49
same,SPOT peptide array binding signal intensity,[6],29.5
same,SPOT peptide array binding signal intensity,[7],38
same,SPOT peptide array binding signal intensity,[8],43.5
same,SPOT peptide array binding signal intensity,[9],76
same,SPOT peptide array binding signal intensity,[10],21
same,SPOT peptide array binding signal intensity,[11],51
same,SPOT peptide array binding signal intensity,[12],238
same,SPOT peptide array binding signal intensity,[13],1620
same,SPOT peptide array binding signal intensity,[14],3
same,SPOT peptide array binding signal intensity,[15],2170
same,SPOT peptide array binding signal intensity,[16],48.8
same,SPOT peptide array binding signal intensity,[17],12.5
same,SPOT peptide array binding signal intensity,[18],780
same,SPOT peptide array binding signal intensity,[19],44.5
same,SPOT peptide array binding signal intensity,[20],9.75
same,SPOT peptide array binding signal intensity,[21],8
same,SPOT peptide array binding signal intensity,[22],841
same,SPOT peptide array binding signal intensity,[23],≤ 0
same,SPOT peptide array binding signal intensity,[24],95.5
same,SPOT peptide array binding signal intensity,[25],1320
same,SPOT peptide array binding signal intensity,[26],321
same,SPOT peptide array binding signal intensity,[27],12.8
same,SPOT peptide array binding signal intensity,[28],293
same,SPOT peptide array binding signal intensity,[29],12
same,SPOT peptide array binding signal intensity,[30],122
same,SPOT peptide array binding signal intensity,[31],0.5
same,SPOT peptide array binding signal intensity,[32],6
same,SPOT peptide array binding signal intensity,[33],322
same,SPOT peptide array binding signal intensity,[34],51.2
same,SPOT peptide array binding signal intensity,[35],622
same,SPOT peptide array binding signal intensity,[36],997
same,SPOT peptide array binding signal intensity,[37],11
same,SPOT peptide array binding signal intensity,[38],372
same,SPOT peptide array binding signal intensity,[39],8.25
same,SPOT peptide array binding signal intensity,[40],1660
same,SPOT peptide array binding signal intensity,[41],21
same,SPOT peptide array binding signal intensity,[42],55.8
same,SPOT peptide array binding signal intensity,[43],≤ 0
same,SPOT peptide array binding signal intensity,[44],30
FPGKKSPRLPHRNKK,SPOT peptide array binding signal intensity,[45],2580
same,SPOT peptide array binding signal intensity,[46],61.9
same,SPOT peptide array binding signal intensity,[47],47.5
same,SPOT peptide array binding signal intensity,[48],50
same,SPOT peptide array binding signal intensity,[49],33.5
same,SPOT peptide array binding signal intensity,[50],≤ 0
same,SPOT peptide array binding signal intensity,[51],6.5
same,SPOT peptide array binding signal intensity,[52],35.8
same,SPOT peptide array binding signal intensity,[53],82.5
same,SPOT peptide array binding signal intensity,[54],≤ 0
same,SPOT peptide array binding signal intensity,[55],1270
same,SPOT peptide array binding signal intensity,[56],≤ 0
same,SPOT peptide array binding signal intensity,[57],87.2
same,SPOT peptide array binding signal intensity,[58],12
same,SPOT peptide array binding signal intensity,[59],33
same,SPOT peptide array binding signal intensity,[60],144
same,SPOT peptide array binding signal intensity,[61],13.5
same,SPOT peptide array binding signal intensity,[62],2250
same,SPOT peptide array binding signal intensity,[63],2660
same,SPOT peptide array binding signal intensity,[64],372
same,SPOT peptide array binding signal intensity,[65],49.8
same,SPOT peptide array binding signal intensity,[66],167
same,SPOT peptide array binding signal intensity,[67],126
same,SPOT peptide array binding signal intensity,[68],4.75
same,SPOT peptide array binding signal intensity,[69],232
same,SPOT peptide array binding signal intensity,[70],≤ 0
same,SPOT peptide array binding signal intensity,[71],5.12
same,SPOT peptide array binding signal intensity,[72],0.25
same,SPOT peptide array binding signal intensity,[73],4250
same,SPOT peptide array binding signal intensity,[74],≤ 0
same,SPOT peptide array binding signal intensity,[1],216
same,SPOT peptide array binding signal intensity,[2],247
same,SPOT peptide array binding signal intensity,[3],7.25
same,SPOT peptide array binding signal intensity,[4],152
same,SPOT peptide array binding signal intensity,[5],332
same,SPOT peptide array binding signal intensity,[6],≤ 0
same,SPOT peptide array binding signal intensity,[7],918
same,SPOT peptide array binding signal intensity,[8],15.5
same,SPOT peptide array binding signal intensity,[9],7
same,SPOT peptide array binding signal intensity,[10],9.5
same,SPOT peptide array binding signal intensity,[11],4.25
same,SPOT peptide array binding signal intensity,[12],12.5
same,SPOT peptide array binding signal intensity,[13],≤ 0
same,SPOT peptide array binding signal intensity,[14],≤ 0
same,SPOT peptide array binding signal intensity,[15],473
same,SPOT peptide array binding signal intensity,[16],47.1
same,SPOT peptide array binding signal intensity,[17],0.5
same,SPOT peptide array binding signal intensity,[18],3120
same,SPOT peptide array binding signal intensity,[19],1170
same,SPOT peptide array binding signal intensity,[20],≤ 0
same,SPOT peptide array binding signal intensity,[21],≤ 0
same,SPOT peptide array binding signal intensity,[22],186
same,SPOT peptide array binding signal intensity,[23],393
same,SPOT peptide array binding signal intensity,[24],714
same,SPOT peptide array binding signal intensity,[25],322
same,SPOT peptide array binding signal intensity,[26],570
same,SPOT peptide array binding signal intensity,[27],5.25
same,SPOT peptide array binding signal intensity,[28],756
same,SPOT peptide array binding signal intensity,[29],0.875
same,SPOT peptide array binding signal intensity,[30],208
same,SPOT peptide array binding signal intensity,[31],0.125
same,SPOT peptide array binding signal intensity,[32],1.53e-05
same,SPOT peptide array binding signal intensity,[33],15.2
same,SPOT peptide array binding signal intensity,[34],19.8
same,SPOT peptide array binding signal intensity,[35],270
same,SPOT peptide array binding signal intensity,[36],142
same,SPOT peptide array binding signal intensity,[37],17.9
same,SPOT peptide array binding signal intensity,[38],2700
same,SPOT peptide array binding signal intensity,[39],4.25
same,SPOT peptide array binding signal intensity,[40],176
same,SPOT peptide array binding signal intensity,[41],6.5
same,SPOT peptide array binding signal intensity,[42],833
same,SPOT peptide array binding signal intensity,[43],5
same,SPOT peptide array binding signal intensity,[44],13
